Results reported in PubChem BioAssay AID651598 (Sanford-Burnham Center for Chemical Genomics, 2012).
Several values for one entry are separate records, joined by “and”; a condition that tells them apart may be missing. Equal values may be shown once.

What follows are compounds tested against C-X-C chemokine receptor type 6 (Homo sapiens) (UniProt O00574) (assay: APJ beta-arrestin recruitment blockade alongside CXCR6 – cell-based, DiscoveRx, panel, CHO-K1, counter-screen for CXCR6 antagonist project, SAR follow-up (AID 651598)). Details: CHO-K1 PathHunter beta-arrestin luminescence, antagonist mode; run 2, at 80 µM (top of the series).
Sequence of C-X-C chemokine receptor type 6 (Homo sapiens) (O00574 whole entry, looked up): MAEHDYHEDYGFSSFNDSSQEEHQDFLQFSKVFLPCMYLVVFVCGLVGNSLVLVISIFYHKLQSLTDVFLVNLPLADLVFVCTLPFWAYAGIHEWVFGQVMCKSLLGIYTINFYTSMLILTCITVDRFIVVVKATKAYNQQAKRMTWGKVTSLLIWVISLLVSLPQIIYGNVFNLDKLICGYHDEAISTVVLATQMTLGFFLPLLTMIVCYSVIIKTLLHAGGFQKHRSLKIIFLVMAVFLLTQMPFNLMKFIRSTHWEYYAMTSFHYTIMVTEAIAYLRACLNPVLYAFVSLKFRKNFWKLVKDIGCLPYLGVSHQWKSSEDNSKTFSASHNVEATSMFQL

SMILES	inhibition
COc1cc(C(=O)NC2CC3CCC(C2)N3CC(=O)Nc2ccccc2)cc(OC)c1OC (stereo not drawn)	48.5% and 18.7%
COc1cc(C(=O)NC2CC3CCCC(C2)N3CC(=O)Nc2ccccc2)cc(OC)c1OC (stereo not drawn)	88.2% and 52.1% and 24.9%
COc1cc(C(=O)NC2CCN(CC(=O)Nc3ccccc3)CC2)cc(OC)c1OC	25.1%
